{
  "source": "PubChem BioAssay AID1508633",
  "about": "(National Center for Advancing Translational Sciences (NCATS), 2021)",
  "note": "Inconclusive results are not listed. A number with no mark means an inactive call. Calls of active or inactive are those of the source. Calls follow the shape of the dose curve; as a rule, active = well fitted inhibition curve with a large enough effect; inconclusive = small, poorly fitted or top-dose-only effect; inactive = no such curve, though single readings can be large or run the other way. Where a SMILES comes first, the peptide text is derived from it. [ ]: non-standard residue; d: D form. The star is where a group is joined. Cbz = O=C(OCc1ccccc1)*; Nva = CCC[CH](N)C(=O)O",
  "data": [
    {"tested_on": "zebrafish ABCB5 (Abcb5) multidrug transporter", "experiment": "qHTS for characterization and localization of zebrafish homologs of the human ABCB1 multidrug transporter: ABCB5 transfected cells", "settings": "CellTiter-Glo luminescence viability, 72 h; series mostly up to 46.1 µM", "description": "The zebrafish has emerged as a potential model to study the blood-brain barrier (BBB) given its similarities with mammalian systems. However, little information has been available with regard to homologous ATP-binding cassette transporters expressed at the zebrafish BBB. Two transporters that are highly expressed at the human BBB are P-glycoprotein (P-gp, encoded by the ABCB1 gene) and ABCG2 (encoded by the ABCG2 gene). In this study, we focus on characterization of P-gp homologs in the zebrafish, which has two genes that are homologous to human ABCB1 - abcb4 and abcb5. We generated stably-transfected cell lines to determine their substrate specificities. […] Zebrafish abcb4 also colocalized with claudin 5 expression in brain endothelial cells.\nA high-throughput screen was performed as previously described on empty vector transfected cells, P-gp-overexpressing MDR-19 cells and cells transfected with full-length zebrafish abcb4 (ZF Abcb4) or abcb5 (ZF Abcb5). Briefly, cells were plated into 1536-well plates at a density of 500 cells/well in 5 uL media. P-gp substrate compounds (approximately 90) selected from our previous study were then added at varying concentrations using a 1536-head pin tool (Kalypsis, San Diego, CA) and plates were incubated at 37C in 5% CO2 for 72 h. CellTiter-Glo reagent (Promega) was dispensed into the wells, incubated for 5 min and luminescence was read on a ViewLux instrument (Perkin-Elmer).\nCytotoxic compounds were defined as those that yielded a curve class of -1.1, -1.2, -2.1, -2.2, -2.3, or -2.4, a maximum response of >50% and an AC50 of < 10 uM. All compounds from screening analysis were tested in Vector (empty vector control), MDR-19 (P-gp overexpressing), zebrafish abcb4 (ZF Abcb4) and abcb5 (ZF Abcb5) expression cell lines.\n1. Tobie D Lee, Olivia W Lee, Kyle R Brimacombe, Lu Chen, Rajarshi Guha, Sabrina Lusvarghi, Bethilehem G Tebase, Carleen Klumpp-Thomas, Robert W Robey, Suresh V Ambudkar, Min Shen, Michael M Gottesman, Matthew D Hall. A High-Throughput Screen of a Library of Therapeutics Identifies Cytotoxic Substrates of P-glycoprotein. Mol Pharmacol. 2019, Nov;96(5):629-640.", "values": [
      {"compound": "CC[n+]1c(-c2ccccc2)c2cc(N)ccc2c2ccc(N)cc21", "Potency": "11800 nM (active)"},
      {"compound": "CC[C@@H]1C(=O)N(C)c2cnc(Nc3ccc(C(=O)NC4CCC(N5CCN(CC6CC6)CC5)CC4)cc3OC)nc2N1C(C)C", "note": "(stereo not given in full)", "Potency": "1320 nM (active)"},
      {"compound": "Cc1cc(N)c2ccccc2[n+]1CCCCCCCCCC[n+]1c(C)cc(N)c2ccccc21", "Potency": "8330 nM (active)"},
      {"compound": "Oc1ccc(-c2ccc(-c3cc(Nc4cccc(CNC5CC5)c4)n[nH]3)cc2)c(O)c1", "Potency": "5260 nM (active)"},
      {"compound": "CCC(C)C(=O)OC1CC(O)C23C4OCC5(C(O)CC2C1(C)C(O)O4)C3C(=O)C(O)C1(C)C(O)(c2ccoc2)CC2OC251", "note": "(stereo not given)", "Potency": "inactive"},
      {"compound": "C[C@@H]1O[C@@H](O[C@H]2[C@@H](OC(=O)[C@]34CCC(C)(C)CC3C3=CCC5[C@@]6(C)C[C@H](O)[C@H](O[C@@H]7O[C@H](CO)[C@@H](O)[C@H](O)[C@H]7O[C@@H]7OC[C@@H](O)[C@H](O)[C@H]7O)[C@@](C)(C(=O)O)C6CC[C@@]5(C)[C@]3(C)CC4)OC[C@H](O)[C@@H]2O)[C@H](O)[C@H](O)[C@H]1O[C@@H]1OC[C@@H](O)[C@H](O)[C@H]1O", "note": "(stereo not given in full)", "activity, negative = inhibition": "-6.88% [at 8.96 µM]"},
      {"compound": "Cc1cc(Nc2cc(NC(=O)c3c(Cl)cccc3Cl)ccn2)nc(N)n1", "Potency": "7430 nM (active)"},
      {"compound": "C=CCn1c(=O)c2cnc(Nc3ccc(N4CCN(C)CC4)cc3)nc2n1-c1cccc(C(C)(C)O)n1", "Potency": "2350 nM (active)"},
      {"compound": "CC(=O)O[C@@H]1C[C@H](O)[C@@]23CO[C@@H](O)C1(C)[C@@H]2C[C@@H](O)[C@]1(C)[C@@H]3C(=O)[C@H](OC(C)=O)[C@@]2(C)[C@H](c3ccoc3)C[C@H]3O[C@]321", "Potency": "1050 nM (active)"},
      {"compound": "N=C(N)c1ccc(OCCCCCOc2ccc(C(=N)N)cc2)cc1", "Potency": "13200 nM (active)"},
      {"compound": "CCCC(C=O)NC(=O)C(CC(C)C)NC(=O)C(CC(C)C)NC(=O)OCc1ccccc1", "note": "(stereo not drawn) (Cbz-Leu-Leu-[Nva]-aldehyde; configuration not given here)", "Potency": "1870 nM (active)"},
      {"compound": "C/C=C1/NC(=O)C2CSSCCC=CC(CC(=O)NC(C(C)C)C(=O)N2)OC(=O)C(C(C)C)NC1=O", "note": "(stereo not given)", "Potency": "2090 nM (active)"},
      {"compound": "NC(=O)Nc1cc(-c2cccc(F)c2)sc1C(=O)N[C@H]1CCCNC1", "Potency": "662 nM (active)"},
      {"compound": "CCc1cccc(CC)c1NC(=O)N1Cc2[nH]nc(NC(=O)c3ccc(N4CCN(C)CC4)cc3)c2C1", "Potency": "inactive"},
      {"compound": "Cc1ccc(C(=O)N(CCCN)[C@@H](c2oc3cc(Cl)ccc3c(=O)c2Cc2ccccc2)C(C)C)cc1", "Potency": "23500 nM (active)"},
      {"compound": "C#CCN(Cc1cc2c(=O)n(C)c(CN3CCN(C)CC3)nc2cc1Cl)c1ccc(C(=O)NCc2cccnc2)cc1", "Potency": "inactive"},
      {"compound": "COc1cc2c(NC3CCN(C(C)C)CC3)nc(N3CCCN(C)CC3)nc2cc1OCCCN1CCCC1", "Potency": "inactive"},
      {"compound": "CCN(CCCO)CCCOc1ccc2c(Nc3cc(CC(=O)Nc4cccc(F)c4)[nH]n3)ncnc2c1", "Potency": "inactive"},
      {"compound": "CN(C)C1CCN(C(=O)c2ccc(NC(=O)Nc3ccc(-c4nc(N5CCOCC5)nc(N5CCOCC5)n4)cc3)cc2)CC1", "Potency": "7430 nM (active)"},
      {"compound": "CCn1nnc2c(N3CCOCC3)nc(-c3ccc(NC(=O)Nc4ccc(C(=O)N5CCN(C)CC5)cc4)cc3)nc21", "Potency": "1870 nM (active)"},
      {"compound": "COc1cc(C(=O)NC2CCN(C)CC2)ccc1Nc1ncc2c(n1)N(C1CCCC1)CC(F)(F)C(=O)N2C", "Potency": "1180 nM (active)"},
      {"compound": "CCN(CC)Cc1ccc(C(=O)N(CCc2ccccc2OC)[C@@H]2CCNC2)cc1", "Potency": "inactive"},
      {"compound": "CC(=O)C1(O)Cc2c(O)c3c(c(O)c2C(OC2CC(N)C(O)C(C)O2)C1)C(=O)c1c(O)cccc1C3=O", "note": "(stereo not given)", "Potency": "59 nM (active)"},
      {"compound": "C=C1CO[C@@]2(O[C@H]3CC4C5CC=C6C[C@@H](O)C[C@@H](O[C@@H]7OC[C@H](O)[C@H](O[C@@H]8OC[C@@H](O)[C@H](O)[C@H]8O)[C@H]7O[C@@H]7O[C@@H](C)[C@H](OC(C)=O)[C@@H](OC(C)=O)[C@H]7OC(C)=O)[C@]6(C)C5CC[C@]4(C)[C@@H]3[C@@H]2C)[C@@H](O)[C@H]1OC1OC(C)C(O)C(O)C1O", "note": "(stereo not given in full)", "activity, negative = inhibition": "3.83% [at 8.96 µM]"},
      {"compound": "C#Cc1cccc(Nc2ncnc3cc(OC)c(OCCCCCCC(=O)NO)cc23)c1", "Potency": "8330 nM (active)"},
      {"compound": "COc1cc2ncn(-c3cc(OCc4ccccc4C(F)(F)F)c(C(N)=O)s3)c2cc1OC", "Potency": "6790 nM (active)"},
      {"compound": "CC(C)C[C@H](NC(=O)[C@@H](NC(=O)c1cccc(-c2ccccc2)n1)[C@@H](C)O)B(O)O", "Potency": "118 nM (active)"},
      {"compound": "Cc1ccc(-c2ncn(-c3ccc(Nc4nccc(-c5cccc(N6CCOCC6)c5)n4)cc3)n2)cn1", "Potency": "5900 nM (active)"},
      {"compound": "CC[C@@H]1C(=O)N(C)c2cnc(Nc3ccc(C(=O)NC4CCN(C)CC4)cc3OC)nc2N1C1CCCC1", "Potency": "1320 nM (active)"},
      {"compound": "CC1(C)CC(NC(=O)C(=O)Nc2ccc(Br)cc2)CC(C)(C)N1", "Potency": "inactive"},
      {"compound": "Cc1ccc(C(=O)N(CCCN)C(c2nc3cc(Cl)ccc3c(=O)n2Cc2ccccc2)C(C)C)cc1", "note": "(stereo not given)", "Potency": "23500 nM (active)"},
      {"compound": "NC(=O)Nc1cc(-c2ccc(CN3CCOCC3)c(F)c2)sc1C(=O)N[C@H]1CCCNC1", "Potency": "1480 nM (active)"},
      {"compound": "CN(C)CCN(C)C(=O)c1ccc(NC(=O)Nc2ccc(-c3nc(N4CCOCC4)c4ccn(CC(F)(F)F)c4n3)cc2)cc1", "Potency": "2350 nM (active)"},
      {"compound": "COc1cc2c(NC3CCN(C(C)C)CC3)nc(N3CCCN(C)CC3)nc2cc1OCCOCCN(C)C", "Potency": "inactive"},
      {"compound": "CN(C)C1CCN(C(=O)c2ccc(NC(=O)Nc3nc(N4CCOCC4)nc(N4CCOCC4)n3)cc2)CC1", "Potency": "4690 nM (active)"},
      {"compound": "CC(C)C[C@H](NC(=O)[C@H](CCc1ccccc1)NC(=O)CN1CCOCC1)C(=O)N[C@@H](Cc1ccccc1)C(=O)N[C@@H](CC(C)C)C(=O)[C@@]1(C)CO1", "Potency": "166 nM (active)"},
      {"compound": "CC(C)C[C@@H](C=O)NC(=O)[C@H](CC(C)C)NC(=O)[C@H](CC(C)C)NC(=O)OCc1ccccc1", "note": "(Cbz-Leu-Leu-Leu-aldehyde)", "Potency": "1180 nM (active)"},
      {"compound": "C[C@@]12O[C@@H](C[C@]1(O)CO)n1c3ccccc3c3c4c(c5c6ccccc6n2c5c31)CNC4=O", "Potency": "5260 nM (active)"},
      {"compound": "COC[C@H](NC(=O)c1cnc(C)s1)C(=O)N[C@@H](COC)C(=O)N[C@@H](Cc1ccccc1)C(=O)[C@@]1(C)CO1", "Potency": "166 nM (active)"},
      {"compound": "COCCn1c2c([n+](Cc3cnccn3)c1C)C(=O)c1ccccc1C2=O", "Potency": "93.5 nM (active)"}
    ]}
  ]
}
